Binding signal data for nine sequences are collected here from PMC7862700, “An all-to-all approach to the identification of sequence-specific readers for epigenetic DNA modifications on cytosine”.

The target in this assay is T1, ELF5 (Homo sapiens, UniProt Q9UKW6-2 1-255).
T1 sequence: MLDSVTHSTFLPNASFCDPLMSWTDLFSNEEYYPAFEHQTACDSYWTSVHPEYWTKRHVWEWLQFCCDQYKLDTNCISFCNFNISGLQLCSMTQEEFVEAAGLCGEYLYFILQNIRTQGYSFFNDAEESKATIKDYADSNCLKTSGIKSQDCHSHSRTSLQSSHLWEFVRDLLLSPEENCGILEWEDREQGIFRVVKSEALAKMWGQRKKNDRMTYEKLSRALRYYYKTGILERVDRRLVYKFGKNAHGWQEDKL
As to the kind of experiment: DAPPL (digital affinity profiling via proximity ligation, sequencing); 10 mM Tris-HCl pH 7.5, 50 mM NaCl, 1 mM DTT, 4% glycerol, room temperature, 30 min; GST-TFs on glutathione beads, 16-mer random dsDNA library, 0.1% formaldehyde crosslink after washing; high values mean tight binding. Particulars: protein: recombinant; tags: N-terminal GST; dsDNA, one strand shown. In short, it runs like this: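 Sequencing on an Illumina NextSeq500 followed washing, crosslinking with 0.1% formaldehyde, proximity ligation (BsaI/T4 ligase, 1 h, 37 °C) and PCR amplification of pools that had been incubated for 30 min at room temperature with 200 nmole of a random double-stranded 16-mer DNA library in Tris/NaCl/DTT/glycerol buffer. Each pool held DNA-barcoded human transcription factors, expressed in yeast as GST fusions and captured on glutathione beads, plus a tag-only sample. Binding signal is a hexamer's read frequency for a factor divided by its frequency in the tag-only sample.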
TCCAGG: the binding signal is 1.01 fold enrichment (6-mer frequency, TF over GST control).
For the sequence GGAAGG, the binding signal is 1 fold enrichment (6-mer frequency, TF over GST control).
Regarding AGTAGT, the binding signal was 1.07 fold enrichment (6-mer frequency, TF over GST control).
Next, CGGGAA: 1.06 fold enrichment (6-mer frequency, TF over GST control); CAAGGA: 1.03 fold enrichment (6-mer frequency, TF over GST control); AGCAGG: 1.02 fold enrichment (6-mer frequency, TF over GST control).
GGGATG: the binding signal was 1.01 fold enrichment (6-mer frequency, TF over GST control).
Next, GAGGAA: 1.11 fold enrichment (6-mer frequency, TF over GST control).
In the case of GGGAAG, the binding signal is 1.24 fold enrichment (6-mer frequency, TF over GST control).
